A short description of the assay: viability loss with induced miR-34 in A549 – imaging, A549 dox-inducible miR-34, nuclei and caspase counts, primary screen (AID 1347080). Also: test concentration not given here. To be noted: A549 miR-34 inducible, Hoechst nuclei count, 48 h; measured here: relative caspase fold change +Dox/-Dox.
In the case of `CCC(=O)O[C@H]1CCC2C3CCc4cc(O)ccc4C3CC[C@@]21C` (some centres not stated), the fold change came to 2.49. As to `CC(C)CC(=O)N[C@H](C(=O)NC(C(=O)NC(CC(C)C)[C@@H](O)CC(=O)N[C@@H](C)C(=O)N[C@@H](CC(C)C)[C@@H](O)CC(=O)O)C(C)C)C(C)C` (some centres not stated), the fold change stood at 3.28. With `CC(=O)N[C@@H]1[C@@H](O[C@H](C)C(=O)O)[C@H](O)[C@@H](CO)O[C@@H]1O`, the fold change was determined as 1.06.

As to `CNS(=O)(=O)c1ccc(NC(=O)c2ccccc2C(=O)O)cc1` (tested in a mixture with another compound), the fold change was found to be 3.2.

Take `CN1CC[C@]23c4ccccc4N[C@H]1[C@]21CCN(C)[C@H]3Nc2ccccc21`: the fold change stood at 1.16. As to `c1ccc(-c2[nH]ncc2-c2ccnc3ccccc23)nc1`, the fold change worked out at 0.903. As for `C[C@H]1[C@H](C)CC[C@]2(C(=O)O[C@@H]3O[C@H](COC4O[C@H](CO)[C@@H](OC5O[C@@H](C)[C@H](O)[C@@H](O)[C@H]5O)[C@H](O)[C@H]4O)[C@@H](O)[C@H](O)[C@H]3O)CC[C@]3(C)C(=CC[C@@H]4[C@@]5(C)C[C@@H](O)[C@H](O)[C@@](C)(CO)C5CC[C@]43C)[C@H]12` (some centres not stated), the figure is 0.577; as for `CCOCCOCCOCCOCCOCCOCCOCCOCCOCCO` (tested in a mixture with another compound), 1.63. On to `CC[N+]1(C)[C@@H]2CC[C@H]1CC(OC(=O)[C@H]1CCC(C(=O)OC3C[C@H]4CC[C@@H](C3)[N+]4(C)CC)(c3ccccc3)c3ccccc31)C2` (some centres not stated), for which the fold change stood at 1.08. `Oc1cccc(-c2nc(N3CCOCC3)c3sccc3n2)c1`: the fold change came to 0.61. With `CC(C)(CO)C(O)C(=O)NCCC(=O)O` (configuration not stated), the fold change was 0.783. As for `CC12CCC3c4ccc(OC(=O)c5ccccc5)cc4CCC3C1CCC2O` (configuration not stated), the fold change was determined as 2.66. Regarding `Nc1ncnc2c1c(I)cn2[C@@H]1O[C@H](CO)[C@H](O)C1O` (some centres not stated), the fold change was 0.838. On to `c1ccc2c3c([nH]c2c1)[C@H]1C2CCC([C@@H]4CCCN[C@H]24)N1CC3` (some centres not stated), for which the fold change was found to be 1.3. Turning to `CO[C@H]1C[C@H](O[C@H]2[C@H](C)[C@@H](OC3O[C@H](C)C[C@H](N(C)C)[C@H]3OC(C)=O)[C@@H](C)C[C@]3(CO3)C(=O)[C@H](C)[C@@H](OC(C)=O)[C@@H](C)[C@@H](C)OC(=O)[C@@H]2C)O[C@@H](C)[C@@H]1OC(C)=O` (some centres not stated), the fold change stood at 2.77. As for `CC(=O)OCC(=O)[C@@]1(O)CC[C@H]2[C@@H]3CCC4=CC(=O)CC[C@]4(C)C3(F)C(=O)C[C@@]21C` (some centres not stated), the figure is 1.05; as for `CN(C)c1ccc(O)c2c1CC1CC3[C@@H](N(C)C)C(=O)C(C(N)=O)=C(O)[C@]3(O)C(=O)C1=C2O` (some centres not stated), 1.3. Under `CCC(C)[C@H]1O[C@]2(CC[C@@H]1C)C[C@@H]1C[C@@H](C/C=C(\C)[C@@H](OC3C[C@H](OC)C(O[C@H]4C[C@H](OC)[C@@H](O)[C@H](C)O4)[C@H](C)O3)[C@@H](C)/C=C/C=C3\CO[C@@H]4[C@H](O)C(C)=C[C@@H](C(=O)O1)[C@]34O)O2` (some centres not stated) stands 1.61; under `CCC(C)N1CCC2(CC1)N=c1c(c3c4c5c(C)c(O)c3c(O)c1=NC(=O)/C(C)=C/C=C/[C@H](C)[C@H](O)[C@@H](C)[C@@H](O)[C@@H](C)[C@H](OC(C)=O)[C@H](C)[C@@H](OC)/C=C/O[C@@](C)(O5)C4=O)N2` (some centres not stated), 0.766.

As for `CCOC(=O)Oc1c(OC)cc(C(=O)O[C@@H]2C[C@@H]3CN4CCc5c([nH]c6cc(OC)ccc56)[C@H]4C[C@@H]3[C@H](C(=O)OC)[C@H]2OC)cc1OC`, the fold change was 2.41.

Consider `CO[C@H]1CC(O[C@@H]2/C(C)=C/C[C@@H]3C[C@@H](C[C@]4(CC[C@H](C)[C@@H](C5CCCCC5)O4)O3)OC(=O)[C@@H]3C=C(C)/C(=N/O)[C@H]4OC/C(=C\C=C\[C@@H]2C)[C@]43O)O[C@@H](C)C1O` (some centres not stated), for which the fold change turned out to be 3.74. With `COC(=O)[C@@H]1CC(=O)O[C@H](C)C/C=C/C=C/[C@H](O)[C@H](C)C[C@H](CC=O)[C@H](OC2O[C@H](C)[C@@H](OC3C[C@@](C)(O)[C@@H](OC(=O)CC(C)C)[C@H](C)O3)[C@H](N(C)C)[C@H]2O)[C@H]1OC` (some centres not stated), the fold change was determined as 3.35.

The record behind these values is PubChem BioAssay.
